From PubChem BioAssay

What follows are compounds tested against Voltage-gated potassium channel subunit beta-2 (Rattus norvegicus) (UniProt P62483) (assay: enhancers of rat Kvbeta2 NADPH turnover – biochemical, NADPH fluorescence, primary screen (AID 623;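 also: fluorescence intensity change per second fitted from 20 to 320 s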)). Conditions: Recombinant KvBeta, NADPH fluorescence decrease slope, 10 min; at 10 µM; hits give low values.
Chain of Voltage-gated potassium channel subunit beta-2 (Rattus norvegicus) (P62483 whole entry, looked up): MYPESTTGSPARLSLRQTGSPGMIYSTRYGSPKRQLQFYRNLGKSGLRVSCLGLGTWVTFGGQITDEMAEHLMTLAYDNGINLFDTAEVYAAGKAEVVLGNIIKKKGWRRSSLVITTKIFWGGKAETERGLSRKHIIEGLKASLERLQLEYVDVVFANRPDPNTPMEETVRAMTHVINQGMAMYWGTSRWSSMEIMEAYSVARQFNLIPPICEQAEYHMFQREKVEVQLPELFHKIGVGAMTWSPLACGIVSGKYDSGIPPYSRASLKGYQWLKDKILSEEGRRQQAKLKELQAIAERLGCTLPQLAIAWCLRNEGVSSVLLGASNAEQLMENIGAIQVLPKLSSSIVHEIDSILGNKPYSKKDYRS

NADPH fluorescence slope, inactive:
Cc1cccc2sc(NC(=O)CN(C)S(=O)(=O)c3cccs3)nc12 1e-05
CCOc1cc(NC(=O)c2ccco2)c(OCC)cc1NC(=O)Cc1cccc(OC)c1 -5.1e-05
CC(=O)Nc1c2c(nn1-c1ccc(C)cc1C)CSC2 -5.2e-05
CC(CC(=O)NC1CCSC1=O)c1ccccc1 (stereo not given) 3.8e-05
Cc1c(C(=O)O)c(-c2ccccc2)nn1-c1ccccc1 -0.000126
Cc1nnc(SCCn2c(Br)nc3c2c(=O)n(C)c(=O)n3C)s1 -1.8e-05
COc1ccccc1NC(=O)Cc1noc(CSc2cc(C)c3ccccc3n2)n1 -5.3e-05
COc1cccc2sc(NC(=O)c3ccc(S(=O)(=O)N4CCOCC4)cc3)nc12 -2.5e-05
C=CCN(C(=O)CNC(=O)c1ccco1)C(C(=O)NC1CCCCC1)c1ccccc1F (stereo not given) 1.7e-06
O=C(Nc1ccc(OC(=O)c2ccco2)cc1)c1ccco1 -1e-05
CCOc1ccc2ccccc2c1C(=O)N1CCN(c2ccccc2)CC1 -1.3e-05
Cc1ccc(C)c2[nH]c(=O)c(CCNC(=O)CC(C)(C)C)cc12 -5.3e-05
CC(=O)c1ccc(OCC(O)CN2CC(C)OC(C)C2)cc1 (stereo not given) 9.2e-06
O=c1[nH]c(SCc2ccccc2Cl)nc2c1CCCC2 -2.4e-06
CCCC(NC(=O)c1ccccc1)c1nc2ccccc2n1Cc1ccc(C(=O)OC)o1 (stereo not given) -3.2e-06
O=C(NC1CCCC1)C(c1ccco1)N(Cc1ccccc1)C(=O)c1csnn1 (stereo not given) -3.8e-05
O=C(Oc1cccc2cccnc12)c1cccc(-n2cnnn2)c1 -3.7e-05
Cc1cc(C(N)=O)c2cc(Br)ccc2n1 -5.1e-05
Cc1nc2ccc(S(=O)(=O)NC(C(=O)NCc3cccs3)C(C)C)cc2s1 (stereo not given) -5.2e-05
CCN(CC)c1ccc(NC(=O)CN2C(=O)CC(C)(C)S(=O)(=O)c3ccccc32)c(C)c1 -2.5e-05
O=c1[nH]cnc2c1nc(SCc1ccccc1)n2C1OC(CO)C(O)C1O (stereo not given) 1.2e-06
Cc1ncc(CSc2nc3ccccc3[nH]2)c(N)n1 -9.7e-06
CN(C(=O)c1ccccc1Cl)c1ccccc1 -2e-06
CCCSc1nc(N)c(C#N)c(-c2ccc(C)cc2)c1C#N -6.2e-05
CC1(C)CC(=O)C2=C(C1)NC(=O)CC2C(=O)NCc1ccc(F)cc1 (stereo not given) -4.7e-05
CCN(CC)CCCN1C(=O)C(=O)/C(=C(/O)c2ccc3c(c2)OCO3)C1c1ccccn1 (stereo not given) -4.9e-05
CCOC(=O)C1CCN(c2cc(C)nc3cc(-c4cccc(F)c4)nn23)CC1 -1.5e-05
COCCNC(=O)C(c1ccc(C)o1)N(Cc1ccc(OC)cc1)C(=O)Cn1nnc2ccccc21 (stereo not given) -1.9e-05
CCN1CCN(c2ncnc3c2cnn3-c2ccc(C)cc2C)CC1 -1.4e-05
Cc1cccc(C2c3c(n(C)c(=O)n(C)c3=O)N=C3c4ccccc4C(=O)C32)c1 (stereo not given) 2.2e-05
CCOC(=O)c1cc2c(=O)n3ccccc3nc2n(CCCOC)c1=NC(C)=O 1.2e-05
CCOc1ccccc1CNC(=O)CCN1C(=O)COc2ccccc21 -2.3e-05
COc1cc2c(cc1OC)CN(C(=O)CSc1nc3[nH]ncc3c(=O)n1-c1ccccc1)CC2 -2.6e-05
O=C(O)C1CC=CCC1C(=O)NCc1ccccc1 (stereo not given) 3.8e-06
CCCNc1nc2c(c(=O)n(C)c(=O)n2C)n1Cc1cccc(C)c1 -2.9e-05
Cc1ccc2c(c1)NC(=O)C(CC(=O)NC1CCCCC1C)O2 (stereo not given) -4.1e-05
Cc1cccc(N2CCN(C(=O)CCn3c(=S)[nH]c4cc5c(cc4c3=O)OCO5)CC2C)c1 (stereo not given) -2.6e-05
CC1CN(Cc2nc3c(c(=O)[nH]c(=O)n3C)n2CC(N)=O)CC(C)O1 (stereo not given) -3.9e-05
Cc1[nH]nc(N=CC2=C(O)CC(C)(C)CC2=O)c1-c1ccccc1 -2.3e-05
Cc1ccc(N2C(=O)c3ccccc3C2O)nc1 (stereo not given) -2.2e-05

What follows are compounds tested against Alpha-2C adrenergic receptor (Homo sapiens) (UniProt P18825) (assay: compounds altering alpha2C-coupled GIRK flux – cell-based, HEK293 alpha2C/GIRK1/2, thallium flux, primary screen (AID 624;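 active = fluorescence slope after compound addition differing from the mean of all screened samples at 99.7% confidence, in either direction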;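 also: slope of fluorescence ratio to pre-addition baseline per second over 15 to 24 s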)). Conditions: thallium flux BTC fluorescence, at 10 µM, actives lie on both sides.
Chain of Alpha-2C adrenergic receptor (Homo sapiens) (P18825 whole entry, looked up): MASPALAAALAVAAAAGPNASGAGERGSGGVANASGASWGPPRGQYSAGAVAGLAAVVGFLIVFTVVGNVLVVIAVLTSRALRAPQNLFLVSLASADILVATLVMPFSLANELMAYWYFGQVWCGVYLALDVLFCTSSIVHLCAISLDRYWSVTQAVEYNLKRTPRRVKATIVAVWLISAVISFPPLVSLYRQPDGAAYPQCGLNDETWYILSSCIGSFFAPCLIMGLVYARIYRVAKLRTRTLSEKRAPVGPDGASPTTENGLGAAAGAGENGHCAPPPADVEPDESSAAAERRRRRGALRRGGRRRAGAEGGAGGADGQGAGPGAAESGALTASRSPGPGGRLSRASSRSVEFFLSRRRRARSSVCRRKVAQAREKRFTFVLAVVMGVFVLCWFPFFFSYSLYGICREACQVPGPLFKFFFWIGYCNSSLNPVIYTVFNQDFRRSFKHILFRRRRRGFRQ

slope, inactive:
Cc1cccc2sc(NC(=O)CN(C)S(=O)(=O)c3cccs3)nc12 0.00346
CCOc1cc(NC(=O)c2ccco2)c(OCC)cc1NC(=O)Cc1cccc(OC)c1 0.00431
CC(=O)Nc1c2c(nn1-c1ccc(C)cc1C)CSC2 0.00674
CC(CC(=O)NC1CCSC1=O)c1ccccc1 (stereo not given) 0.00567
Cc1c(C(=O)O)c(-c2ccccc2)nn1-c1ccccc1 0.00692
Cc1nnc(SCCn2c(Br)nc3c2c(=O)n(C)c(=O)n3C)s1 0.00518
COc1ccccc1NC(=O)Cc1noc(CSc2cc(C)c3ccccc3n2)n1 0.00168
COc1cccc2sc(NC(=O)c3ccc(S(=O)(=O)N4CCOCC4)cc3)nc12 0.00479
C=CCN(C(=O)CNC(=O)c1ccco1)C(C(=O)NC1CCCCC1)c1ccccc1F (stereo not given) 0.00581
O=C(Nc1ccc(OC(=O)c2ccco2)cc1)c1ccco1 0.00563
CCOc1ccc2ccccc2c1C(=O)N1CCN(c2ccccc2)CC1 0.0036
Cc1ccc(C)c2[nH]c(=O)c(CCNC(=O)CC(C)(C)C)cc12 0.00614
CC(=O)c1ccc(OCC(O)CN2CC(C)OC(C)C2)cc1 (stereo not given) 0.00724
O=c1[nH]c(SCc2ccccc2Cl)nc2c1CCCC2 0.00421
CCCC(NC(=O)c1ccccc1)c1nc2ccccc2n1Cc1ccc(C(=O)OC)o1 (stereo not given) 0.00315
O=C(NC1CCCC1)C(c1ccco1)N(Cc1ccccc1)C(=O)c1csnn1 (stereo not given) 0.006
O=C(Oc1cccc2cccnc12)c1cccc(-n2cnnn2)c1 0.00392
Cc1cc(C(N)=O)c2cc(Br)ccc2n1 0.0072
Cc1nc2ccc(S(=O)(=O)NC(C(=O)NCc3cccs3)C(C)C)cc2s1 (stereo not given) 0.00687
CCN(CC)c1ccc(NC(=O)CN2C(=O)CC(C)(C)S(=O)(=O)c3ccccc32)c(C)c1 0.00659
O=c1[nH]cnc2c1nc(SCc1ccccc1)n2C1OC(CO)C(O)C1O (stereo not given) 0.00624
Cc1ncc(CSc2nc3ccccc3[nH]2)c(N)n1 0.00699
CN(C(=O)c1ccccc1Cl)c1ccccc1 0.00587
CCCSc1nc(N)c(C#N)c(-c2ccc(C)cc2)c1C#N 0.00536
CC1(C)CC(=O)C2=C(C1)NC(=O)CC2C(=O)NCc1ccc(F)cc1 (stereo not given) 0.00523
CCN(CC)CCCN1C(=O)C(=O)/C(=C(/O)c2ccc3c(c2)OCO3)C1c1ccccn1 (stereo not given) 0.00526
CCOC(=O)C1CCN(c2cc(C)nc3cc(-c4cccc(F)c4)nn23)CC1 0.00523
COCCNC(=O)C(c1ccc(C)o1)N(Cc1ccc(OC)cc1)C(=O)Cn1nnc2ccccc21 (stereo not given) 0.00364
CCN1CCN(c2ncnc3c2cnn3-c2ccc(C)cc2C)CC1 0.00772
Cc1cccc(C2c3c(n(C)c(=O)n(C)c3=O)N=C3c4ccccc4C(=O)C32)c1 (stereo not given) 0.00343
CCOC(=O)c1cc2c(=O)n3ccccc3nc2n(CCCOC)c1=NC(C)=O 0.00482
CCOc1ccccc1CNC(=O)CCN1C(=O)COc2ccccc21 0.00611
COc1cc2c(cc1OC)CN(C(=O)CSc1nc3[nH]ncc3c(=O)n1-c1ccccc1)CC2 0.00737
O=C(O)C1CC=CCC1C(=O)NCc1ccccc1 (stereo not given) 0.00502
CCCNc1nc2c(c(=O)n(C)c(=O)n2C)n1Cc1cccc(C)c1 0.00499
Cc1ccc2c(c1)NC(=O)C(CC(=O)NC1CCCCC1C)O2 (stereo not given) 0.00567
Cc1cccc(N2CCN(C(=O)CCn3c(=S)[nH]c4cc5c(cc4c3=O)OCO5)CC2C)c1 (stereo not given) 0.00669
CC1CN(Cc2nc3c(c(=O)[nH]c(=O)n3C)n2CC(N)=O)CC(C)O1 (stereo not given) 0.00597
Cc1[nH]nc(N=CC2=C(O)CC(C)(C)CC2=O)c1-c1ccccc1 0.00489
Cc1ccc(N2C(=O)c3ccccc3C2O)nc1 (stereo not given) 0.00652
